AmpC inh detg = AmpC beta-lactamase inhibition with detergent present. AmpC hydrolysis of nitrocefin, absorbance 480 nm, 0.01% Triton. AID 485294. 370,000 tested, 0.041% active. Potency, µM (doses to about 114 µM), usual class: inhibitors. P00811; also: nearly all actives have a fitted effect of over 25% in size
Target sequence (P00811 whole entry, looked up): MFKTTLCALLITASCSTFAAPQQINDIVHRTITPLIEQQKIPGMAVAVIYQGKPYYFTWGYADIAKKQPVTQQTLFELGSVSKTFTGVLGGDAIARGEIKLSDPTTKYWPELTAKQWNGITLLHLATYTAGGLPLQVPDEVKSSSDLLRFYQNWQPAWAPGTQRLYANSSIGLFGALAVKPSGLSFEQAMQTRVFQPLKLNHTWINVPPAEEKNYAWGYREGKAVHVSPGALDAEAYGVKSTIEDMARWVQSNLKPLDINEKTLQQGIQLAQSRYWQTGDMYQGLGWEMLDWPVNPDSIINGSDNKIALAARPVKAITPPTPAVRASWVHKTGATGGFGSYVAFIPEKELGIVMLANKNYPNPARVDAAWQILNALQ
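20 mM phosphate pH 7.0 + 0.01% (detergent screen) or 0.0001% Triton X-100; 5.3 nM AmpC reagent; cpd preinc 15 min RT; nitrocefin (800 uM stock) to start; A480 q20 s × 4 min; Activity was normalised to no-enzyme and no-compound control wells.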
SARS PLP yeast = SARS-CoV PLP inhibition in yeast. S. cerevisiae expressing SARS-CoV PLpro, growth rescue. Potency, µM (titrated, usually from 32.9 µM), usual class: activators. 330,000 tested, 0.19% active; calls by dose curve; also: nearly all actives have a fitted effect of over 55% in size
CHX counter = counter-screen for Shiga toxin inhibitors: cycloheximide protein synthesis inhibition; cell reporter, cycloheximide protein synthesis inhibition counterscreen; max response, %; 300,000 tested, 12% active; AID 2314; in the data active = max response mostly above about 13%, no sharp cut-off; inactive = mostly below about 14%; also: read at 38.3 µM for the half of the compounds with a filed dose
AmpC no deterg = AmpC beta-lactamase inhibition without detergent; 330,000 tested, 0.52% active; Potency, µM (doses to about 57.1 µM), hits mostly inhibitors; P00811; AmpC nitrocefin hydrolysis, absorbance 480 nm, 0.0001% Triton; also: nearly all actives have a fitted effect of over 20% in size
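20 mM phosphate pH 7.0 + 0.01% (detergent screen) or 0.0001% Triton X-100; 5.3 nM AmpC reagent; cpd preinc 15 min RT; nitrocefin (800 uM stock) to start; A480 q20 s × 4 min; Activity was normalised to no-enzyme and no-compound control wells.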
Shiga inhibitor = Shiga toxin inhibition. 290,000 tested, 9.2% active. inhibition, % at 38.7 µM. Vero cells, Shiga toxin protein synthesis inhibition reporter; in the data active = inhibition mostly above about 28%, no sharp cut-off; inactive = mostly below about 43%
AMA1 RON2 block = inhibitors of Plasmodium falciparum AMA1-RON2 interaction; AlphaScreen AMA1-biotinylated RON2 peptide binding; Potency, µM (highest dose often 58.2 µM), actives largely listed as inhibitors; 360,000 tested, 0.2% active; AID 720542; also: nearly all actives have a fitted effect of over 45% in size
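AMA1 (3D7) with his tag at 25 nM final met compounds first, then biotinylated RON2 peptide at 25 nM; detection used donor plus acceptor beads, 10 µg/mL apiece, read by AlphaScreen after 30 min at room temperature.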
Hits are given with their value; . = inactive; ? = inconclusive; / = not tested or not shown; + = active, no number; [ ] = dose if it differs, or a comment. The sample as a whole holds a higher share of hits than the screen did. Unless noted, calls follow the shape of the dose curve; as a rule, active = well fitted curve in the direction sought with a large enough effect; inconclusive = small, poorly fitted or top-dose-only effect, or another doubt; inactive = no such curve, though single readings can be large; an effect the other way counts as inactive or inconclusive.

SMILES	AmpC inh detg	SARS PLP yeast	CHX counter	AmpC no deterg	Shiga inhibitor	AMA1 RON2 block
Cc1ccc(NC(=S)NC2CCCC2)cc1C	.	.	49	.	+	.
CCOCCCNC(=O)c1ccc(-n2c(-c3ccccc3)cc3c2CCCC3)cc1	.	/	/	/	/	/
CC(C)(C)C(=O)N1CCN(c2ccc(Cl)cc2[N+](=O)[O-])CC1	.	.	25	.	33	.
O=C(OCC(=O)N1CCc2ccccc21)c1ccccn1	.	.	31.7	.	.	.
C1=C(c2ccccc2)Nc2nnnn2C1c1cccs1 (centres undefined)	?	.	15.7	.	68.8	.
Brc1cnc(N2CCCCC2)nc1N1CCOCC1	.	.	.	.	.	.
CC(C)(C)c1cc(NC(=O)COC(=O)c2ccccc2O)n(-c2ccccc2)n1	/	/	/	/	/	.
CC(=O)Nc1ccc(NC(=S)NC(=O)/C=C/c2ccco2)cc1	.	.	.	.	/	.
COc1ccc(/C=C/C(=O)CCC(=O)O)cc1	.	.	32.0	.	56.3	.
CC(C)CC(C(=O)NC1CCCC1)N(Cc1cccs1)C(=O)c1snc(C(N)=O)c1N (centres undefined)	.	.	.	.	.	.
COc1ccc(-c2noc(CN(C)C(=O)c3ccco3)n2)cc1	.	.	.	.	.	.
O=C(O)c1ccccc1CSc1nc2ccccc2o1	.	.	35	.	67	.
Cc1ccc(NC(=O)c2csc(-c3ccccc3)c2C)cc1	.	.	54	.	199	.
COc1ccc(-c2noc(-c3cccc(Cl)c3)n2)cc1OC	?	.	.	.	.	.[2.32 µM]
CCOC(CNC(=O)c1ccc2nc(N3CCC(C)CC3)sc2c1)OCC	.	.	25	.	.	.
COc1ccc(/C=C2\CCn3c2nc2ccccc2c3=O)cc1OC	.	.	28	.	.	.
CCOC(=O)N1CCC(NC(=O)CCCN2C(=O)CSc3ncccc32)CC1	.	/	.	/	.	.
CC/C(=N\NC(=O)CNC(=O)/C=C/c1ccco1)c1ccccc1	.	.	.	.	.	.
COc1ccc(C2=NN(C(C#N)c3ccc(OC)c(OC)c3)C(c3ccccc3)C2)cc1 (centres undefined)	.	.	43	.	113	.
Cn1nnc2c(NCc3ccco3)nccc21	.	.	.	.	.	.
Cc1ccsc1CN(C)C(=O)c1ccc(Oc2ccccc2)cc1	.	.	18.0	.	63.3	.
O=C(O)c1nn(Cc2nc3ccccc3o2)c(=O)c2ccccc12	?	.	.	.	.	.
COc1ccc(NC(=S)Nc2ncccc2C)cc1OC	.	.	46.4	.	75.6	.
Cc1ccc(S(=O)(=O)N2CCCCC2)cc1NC(=O)CSc1ncn[nH]1	.	.	.	.	.	.
CN1C(=O)C(Cc2ccc(OCc3ccccc3)cc2)C(=O)N(C)C1=O	.	.	38	.	67	.
SMILES	AmpC inh detg	SARS PLP yeast	CHX counter	AmpC no deterg	Shiga inhibitor	AMA1 RON2 block
Cc1ccc(C(=O)OCC(=O)N(CC(C)C)c2c(N)n(Cc3ccccc3)c(=O)[nH]c2=O)s1	.	.	.	.	.	.
CS(=O)(=O)Nc1ccccc1C(=O)Nc1ccc2c(c1)OCCO2	.	.	15	.	.	.
Cc1cc(C)c(Nc2n[nH]c(=S)s2)cc1C	/	/	/	/	/	.
CCC(C)(C)NC(=O)CN(C(=O)c1snc(C(N)=O)c1N)c1ccc2c(c1)OCCO2	?	.	.	.	.	.
Cc1ccc2nc(-c3ccc(NC(=O)COC(=O)c4cncc(Br)c4)cc3)sc2c1	.	.	39	.	64	.
O=C(NCc1ccc(F)cc1)c1c2c(nc3ccccc13)C(=O)N(C1CCCCC1)C2	.	/	/	/	/	/
Cc1ccccc1NC(=O)c1nc2nccc(C)n2n1	?	.	38	.[11.4 µM]	72	/
CCCOc1cccc(-c2cc(C(=O)N/N=C/c3ccccn3)c3ccccc3n2)c1	?	.	21.1	.	42.2	.
Cc1cccc(-c2c3c(=O)n(C)c(=O)n(C)c3c3cccnn23)c1	.	.	.	.	.	.
COC(=O)Cn1ncc2c3ccccc3n(C)c2c1=O	?	.	25	.	43	.
CN(C)C(=O)CSc1nnc2sc3ccccc3n12	.	?	.	.	.	.
CCOC(=O)N1C(=O)[C@@](CC)(c2ccccc2)N1C(=O)OCC	?	.	.	.	.	.
CN(C)S(=O)(=O)c1cccc(C(=O)N=C2N=C3C=CC(Cl)=CN3Cc3ccccc32)c1	.	.	53	.	130	.
COC(=O)CCCN1C(=O)c2cccc3cccc(c23)C1=O	.	.	24	.	.	.
N/C(=N\OC(=O)c1ccc2ccccc2c1)c1ccncc1	.	.	37.3	.	117.5	.
Cn1cnnc1SCC(=O)c1ccc2c(c1)CCCC2	.	.	32	.	69	.
O=C(N/N=C/c1cccc(OC(=O)c2ccc3c(c2)OCO3)c1)c1cncc(Br)c1	.	.	49	.	56	.
O=C(Nc1ccncc1)OCc1ccccc1	.	.	.	.	/	.
COc1ccc(C(=O)N/N=C/c2ccc3cccc(O)c3n2)cc1	?	.	.	.	.	.
COc1ccc(C(O)c2nc3ccccc3n2C)cc1OC (centres undefined)	.	.	.	.	.	.
CCCCc1ccc(NC(=S)Nc2ccc(Nc3ccc(OC)cc3)cc2)cc1	.	?	.	.	.	?
CNC(=O)c1c(Cl)cnn1-c1ccc(C)cc1	.	.	21	.	55	.
CN(C)/C=C1\C(=O)N(c2ccc(F)cc2F)C(c2cccnc2)S1(=O)=O (centres undefined)	.	.	.	.	.	.
CC1CCN(C(=O)c2ccc3ccccc3c2)CC1	.	.	39	.	52	.
CC(C)(C)c1cc(NC(=O)COC(=O)c2ccc3c(=O)n4c(nc3c2)CCC4)n(-c2ccccc2)n1	.	.	16	.	.	.
SMILES	AmpC inh detg	SARS PLP yeast	CHX counter	AmpC no deterg	Shiga inhibitor	AMA1 RON2 block
Cc1ccc(Nc2ncnc3sc(C)c(C)c23)cc1	?	.	24	.	79	.
C/C(=N\Nc1ncnc2sc(C)c(C)c12)c1ccccn1	.	.	49	.	67	.
CCOC(=O)Cc1nc2ccccc2o1	.	.	15	.	.	/
O=C(NNC(=O)C1CC=CCC1)c1cccc(Br)c1 (centres undefined)	/	/	/	/	/	.
C=CCNC(=O)c1c(Cl)cnn1-c1ccc(C)cc1	.	.	44	.	69	.
COc1ccc(NC(=O)c2nc3nccc(C)n3n2)cn1	?	.	33	.	44	.

Assay outcomes: PubChem, National Center for Advancing Translational Sciences (NCATS)
